Data: PubChem BioAssay (NCI)
Where “and” joins values, the source holds several entries; their conditions need not be identical. Equal values may be shown once. The panel holds about 83,000 compounds, 20% with a hit somewhere; the sample as a whole holds those more often.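 Compound tested at a single concentration for 48 hours in 96-well plates; a percent growth value below 10 was scored as active.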 Calls of active or inactive are those of the source.

Test system: TK-10 renal
Assay: NCI-60 one-dose screen, 48 h (100 = growth as untreated, 0 = no growth, -100 = all killed)
Conditions: 10 µM unless noted
Method: Growth inhibition of the TK-10 human tumor cell line is measured as a screen for anti-cancer activity. Cells are grown in 96 well plates and exposed to the test compound for 48 hours. Compounds are tested at a single concentration, which is 10^-5 M for most compounds. The reported endpoint is percent growth (GI% or GIPRCNT), where numbers from 0 - 100% represent growth inhibition, and numbers from -100% - 0 represent cell death. For example, a value of 40 represents 60% growth inhibition. A value of 0 means no net growth occurred over the course of the experiment. A value of -40 indicates 40% of cells at the beginning of the experiment died by the end of the experiment. A value of -100 means all cells are dead at the end of the experiment.
NCI-60 Human Tumor Cell Lines Screen was performed using the standard one-dose NCI protocol, which is described in more detail at https://dtp.cancer.gov/discovery_development/nci-60/default.htm.
Compounds with GIPRCNT values below 10 were considered active. Activity score was based on GIPRCNT using the following formula: […]
Score is 0 for GIPRCNT values of 100 or above, 50 for GIPRCNT values of 0, and 100 for GIPRCNT values of -100.

Structure (SMILES) | growth
O=C(CCCOc1ccc(Br)cc1)Nc1ncc(Cc2ccc(F)cc2)s1 | 86.5% (inactive)
FC(F)(F)Sc1ccc(/C=C/c2cc(/C=C/c3ccc(SC(F)(F)F)cc3)n(-c3ccccc3)n2)cc1 | 100% (inactive)
C=C[C@]1(C)C=C2CC[C@@H]3C(C)(C)C(=O)CC[C@@]3(C)[C@@H]2CC1 | 98.7% (inactive)
O=[N+]([O-])c1cc(C(F)(F)F)ccc1Sc1ccc(C(F)(F)F)cc1[N+](=O)[O-] | 98.7% (inactive)
CC[C@]1(O)CC2CN(CCc3c([nH]c4ccccc34)C(C(=O)OC)(c3cc4c(cc3OC)N(C=O)[C@H]3[C@@](O)(C(=O)OC)[C@H](OC(C)=O)[C@]5(CC)[C@@H]6C[C@@H]6CN6CC[C@]43[C@@H]65)C2)C1 (stereo not given in full) | 50% (inactive)
O=C(O)C1C2CCC1C(O)C2 (stereo not given) | 93.1% (inactive) and 98.2% (inactive)
Cn1c(=O)c2c(nc(Nc3cc(=O)[nH]c(=O)[nH]3)n2Cc2ccccc2)n(C)c1=O | 14.3% (inactive)
COc1ccc(CCNC(=O)COc2cc3c(Nc4ccc(F)c(Cl)c4)ncnc3cc2OC)cc1OC | 37.4% (inactive)
COc1cc2nc3cc([N+](=O)[O-])ccc3c(NCCNCC(C)(C)O)c2cc1OC | 9.89% (active)
c1cc(NCCCCN2CCOCC2)c2ccc3c(ccc4c(NCCN5CCOCC5)ccnc43)c2n1 | 143% (inactive)
CCCCCCCCCCCCCCCC[N+](C)(C)CCN(Cc1ccc(OC)cc1)c1ncccn1 | -90.3% (active) and 71.7% (inactive)
O=C(/C=C/c1cccs1)Nc1ncc(Cc2ccc(Cl)c(Cl)c2)s1 | 61.5% (inactive)
Cc1ccc(-c2nc(C#N)c(S(=O)(=O)N(C)C)o2)cc1 | 103% (inactive)
COc1ccc(-c2cc(-c3cccnc3)nc3sc4c(Cl)nnnc4c23)cc1OC | 129% (inactive)
COc1ccc(/C=C2/C(=O)N=C3N2NC(c2ccccc2)=CN3c2ccccc2)cc1 | 124% (inactive)
O=C(/C=C/C12c3ccccc3C(c3ccccc31)C1C(=O)NC(=O)C12)c1ccncc1 (stereo not given) | 17.5% (inactive)
S=c1nc(CS)[nH]c2ccccc12 | 161% (inactive)
COc1ccc(-c2c[nH]c(C(=O)O)c2-c2cc(OC)c(OC)c(OC)c2)cc1 | 63.3% (inactive)
N=C(N)SCc1c2ccccc2c(CSC(=N)N)c2ccccc12 | 98.5% (inactive)
CC/C(=C(/c1ccc(Cl)cc1)c1ccc(OCCN2CCOCC2)cc1)c1ccccc1 | 108% (inactive)

Structure (SMILES) | growth
COc1ccc2nc3cc(Cl)ccc3c(NCCCNCCC(C)O)c2c1 (stereo not given) | 8.67% (active)
Cc1ccc(-c2nc3nc(-c4ccc(Br)cc4)nc(N4CCCNCC4)c3o2)cc1 | 19.9% (inactive)
COc1ccc(Nc2nn3c(SCC(=O)c4ccc(C)cc4)nnc3s2)cc1 | 107% (inactive)
COC(=O)/C=C1/SC(=Nc2ccc([N+](=O)[O-])cc2)N(CCc2c[nH]c3ccccc23)C1=O | 103% (inactive)
CCOC(=O)CC1CSC(c2cccc(Cl)c2)=N1 (stereo not given) | 92.1% (inactive)
COc1ccc(C2Nc3nc(SC)nc(N)c3N=C3c4ccccc4CCC32)cc1 (stereo not given) | 158% (inactive)
O=C1CCc2c(sc3[nH]c(=S)n(Cc4ccc(Cl)cc4)c(=O)c23)C1 | 15.3% (inactive)
N#Cc1cc(-c2ccnc(Nc3ccc(NC(=O)CCl)cc3)n2)ccc1N1CCCC1 | 9.16% (active)
CC(=O)OC[C@]12CCC(C)(C)C=C1[C@H]1CC[C@@H]3[C@@]4(C)CCCNC(C)(C)[C@@H]4CC[C@@]3(C)[C@]1(C)CC2 | 94.9% (inactive)
O=C1C(N2CCOCC2)=C(I)C(=O)c2ncccc21 | 111% (inactive)
COc1c(O)c(O)cc2c3c(oc12)CC(c1ccc2c(c1)OCO2)CC3=O (stereo not given) | 101% (inactive)
COc1ccc(Oc2nc(Nc3ccc(N4CCOCC4)cc3)ncc2NC(=O)c2cccc(C(F)(F)F)c2)cc1 | 93% (inactive)
O=c1oc2c(Br)cc(Br)cc2cc1-c1cc(-c2ccc(-c3cc(-c4cc5cc(Br)cc(Br)c5oc4=O)nc(-c4cc5cc(Br)cc(Br)c5oc4=O)c3)cc2)cc(-c2cc3cc(Br)cc(Br)c3oc2=O)n1 | 107% (inactive)
Clc1nccc2c(-c3csc(-c4c[nH]c5ccc(Br)cc45)n3)c[nH]c12 | 28.6% (inactive)
COc1ccc(-c2cc(-c3cc(OC)c(OC)c(OC)c3)c(C#N)c(=O)n2CCCCC(=O)O)cc1 | 112% (inactive)
CCOC(=O)c1cnn(-c2ccc(S(N)(=O)=O)cc2)c1N | 99.6% (inactive)
COc1ccc(/C=N/C2=C(C#N)C(c3ccccc3)c3c(ccc4ccccc34)O2)cc1 (stereo not given) | 64.4% (inactive)
Cn1ccnc1CN1CCSC(C(=O)Nc2ccccc2)C1 (stereo not given) | 101% (inactive)
COC1=CC(=O)C(OC)=C(O)C1=O | 105% (inactive)
CCNC(=O)Nc1ncccc1OCc1ccc(F)cc1 | 92.8% (inactive)
